Reference: PubChem BioAssay (EPA / NIEHS)
Values joined by “and” are separate entries in the source; they are usually repeats but may differ in a detail not shown here. Identical values can stand only once. Active and inactive are the calls of the source. How the source made its calls: active means hit-call score of the fitted dose curve at least 0.9, where 1 is the maximum; inactive means score below 0.9.

How the values were obtained:
[1] = read-out: Macrophage colony-stimulating factor (MCSF), CSF1 (gene 1435); experiment: BSK_CASM3C_MCSF: BioMAP Diversity Plus: CASM3C Assay for Macrophage colony-stimulating factor (MCSF) Biomarker Activity (AID 2283044); details: primary human coronary artery smooth muscle cells; actives raise or lower the signal;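 further: M-CSF protein amount quantified by ELISA after 24 h exposure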
[2] = read-out: Low-density lipoprotein receptor (LDLR), LDLR (gene 3949); experiment: BSK_CASM3C_LDLR: BioMAP Diversity Plus: CASM3C Assay for Low-density lipoprotein receptor (LDLR) Biomarker Activity (AID 2283045); details: primary human coronary artery smooth muscle cells; actives raise or lower the signal;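 further: LDLR protein level on the cell surface quantified by ELISA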
[3] = read-out: Monocyte Chemoattractant Protein-1 (MCP1), CCL2 (gene 6347); experiment: BSK_CASM3C_MCP1: BioMAP Diversity Plus: CASM3C Assay for Monocyte Chemoattractant Protein-1 (MCP1) Biomarker Activity (AID 2283046); details: primary human coronary artery smooth muscle cells; actives raise or lower the signal;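 further: MCP-1 level quantified by ELISA 24 h after dosing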
[4] = BSK_CASM3C_Proliferation: Cell Proliferation Assessment in the BioMAP Diversity Plus: CASM3C Assay (AID 2283047); details: primary human coronary artery smooth muscle cells;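 further: sulforhodamine B total protein stain as relative cell number at 560 nm; sub-confluent cells exposed 48 h before staining; fitted both ways against DMSO so gain or loss of cell number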
[5] = BSK_CASM3C_SRB: Viability Assessment in the BioMAP Diversity Plus: CASM3C Assay (AID 2283050); details: primary human coronary artery smooth muscle cells
[6] = read-out: Interleukin-8 (IL8), CXCL8 (gene 3576); experiment: BSK_hDFCGF_IL8: BioMAP Diversity Plus: hDFCGF Assay for Interleukin-8 (IL8) Biomarker Activity (AID 2283058); details: primary human foreskin fibroblasts; actives raise or lower the signal
Method in brief: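 ELISA read-out of IL-8 from primary human foreskin fibroblast cultures taken 24 h after dosing; values are bidirectional fits relative to DMSO vehicle.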

[7] = read-out: Macrophage colony-stimulating factor (MCSF), CSF1 (gene 1435); experiment: BSK_hDFCGF_MCSF: BioMAP Diversity Plus: hDFCGF Assay for Macrophage colony-stimulating factor (MCSF) Biomarker Activity (AID 2283060); details: AC50: primary human foreskin fibroblasts, actives raise or lower the signal unless noted; outcome: primary human foreskin fibroblasts, actives raise or lower the signal unless noted
Method in brief: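 ELISA read-out of M-CSF in human dermal foreskin fibroblast cultures, 24 h after chemical dosing; gain or loss of signal fitted bidirectionally relative to DMSO baseline.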

[8] = BSK_hDFCGF_SRB: Viability Assessment in the BioMAP Diversity Plus: hDFCGF Assay (AID 2283061); details: primary human foreskin fibroblasts;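 further: cells exposed to compound for 24 h before the read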
Method in brief: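 Primary human foreskin fibroblasts; 24 h post-dose; fixed 10% TCA, stained 0.1% SRB, A560 read; total protein as overt cytotoxicity measure; curves fit bidirectionally vs DMSO control.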

[9] = read-out: Monokine induced gamma interferon (MIG), CXCL9 (gene 4283); experiment: BSK_hDFCGF_MIG: BioMAP Diversity Plus: hDFCGF Assay for Monokine induced gamma interferon (MIG) Biomarker Activity (AID 2283063); details: primary human foreskin fibroblasts; actives raise or lower the signal
Method in brief: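 Fibroblasts (human foreskin, primary) dosed, 24 h, MIG by ELISA; fit bidirectional vs DMSO.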

[10] = read-out: Matrix Metallopeptidase 1 (MMP1), MMP1 (gene 4312); experiment: BSK_hDFCGF_MMP1: BioMAP Diversity Plus: hDFCGF Assay for Matrix Metallopeptidase 1 (MMP1) Biomarker Activity (AID 2283064); details: primary human foreskin fibroblasts; actives raise or lower the signal
Method in brief: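 Primary human foreskin fibroblasts exposed to chemicals for 24 h; MMP1 measured by ELISA. Cytotoxicity tracked by SRB staining in parallel cultures; bidirectional fit relative to DMSO.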

[11] = read-out: Plasminogen activator inhibitor-1 (PAI1), SERPINE1 (gene 5054); experiment: BSK_hDFCGF_PAI1: BioMAP Diversity Plus: hDFCGF Assay for Plasminogen activator inhibitor-1 (PAI1) Biomarker Activity (AID 2283066); details: primary human foreskin fibroblasts; actives raise or lower the signal
Method in brief: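 PAI-1 levels, determined by ELISA, served as the endpoint in human foreskin fibroblast cultures exposed to compound for 24 h, with DMSO as baseline.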

[12] = read-out: Interferon-gamma inducible Protein 10 (IP10), CXCL10 (gene 3627); experiment: BSK_KF3CT_IP10: BioMAP Diversity Plus: KF3CT Assay for Interferon-gamma inducible Protein 10 (IP10) Biomarker Activity (AID 2283068); details: primary human keratinocytes with fibroblasts; actives raise or lower the signal
Method in brief: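 ELISA read-out of IP-10 after 24 h chemical dosing of human skin primary co-culture (keratinocytes, foreskin fibroblasts). Gain or loss of signal relative to DMSO, bidirectional curve fit.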

[13] = BSK_KF3CT_SRB: Viability Assessment in the BioMAP Diversity Plus: KF3CT Assay (AID 2283069); details: primary human keratinocytes with fibroblasts;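 further: total protein by sulforhodamine B staining as a cytotoxicity measure; read 24 h after compound addition; fitted for both signal gain and loss against DMSO baseline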
Method in brief: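 Human keratinocyte and foreskin fibroblast co-culture exposed to chemical for 24 h. Total protein measured in parallel cultures by 0.1% sulforhodamine B staining after 10% TCA fixation, read at 560 nm; bidirectional fit relative to DMSO.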

[14] = read-out: Interleukin-1 alpha (IL1a), IL1A (gene 3552); experiment: BSK_KF3CT_IL1a: BioMAP Diversity Plus: KF3CT Assay for Interleukin-1 alpha (IL1a) Biomarker Activity (AID 2283070); details: primary human keratinocytes with fibroblasts; actives raise or lower the signal
Method in brief: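 Primary human keratinocyte plus foreskin fibroblast co-culture, dosed and measured at 24 h in 96-well plates. IL-1a level quantified by ELISA; bidirectional fit relative to DMSO.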

[15] = read-out: TIMP metallopeptidase inhibitor 2 (TIMP2), TIMP2 (gene 7077); experiment: BSK_KF3CT_TIMP2: BioMAP Diversity Plus: KF3CT Assay for TIMP metallopeptidase inhibitor 2 (TIMP2) Biomarker Activity (AID 2283071); details: primary human keratinocytes with fibroblasts; actives raise or lower the signal
Method in brief: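 Keratinocyte–fibroblast co-culture, 24 h exposure; TIMP-2 ELISA, DMSO-normalised bidirectional fit. Parallel SRB (0.1%, TCA-fixed, 560 nm) total-protein staining gauges cytotoxicity.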

[16] = read-out: C-C motif chemokine 2 (Homo sapiens) (UniProt P13500); experiment: BSK_KF3CT_MCP1: BioMAP Diversity Plus: KF3CT Assay for Monocyte Chemoattractant Protein 1 (MCP1/CCL2) Biomarker Activity (AID 2283073); details: primary human keratinocytes with fibroblasts; actives raise or lower the signal
Method in brief: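 KF3CT skin co-culture (keratinocytes/foreskin fibroblasts), 24 h post-dose; MCP-1 by ELISA; gain/loss of signal fit bidirectionally vs DMSO baseline.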

[17] = read-out: urokinase plasminogen activator (uPA), PLAU (gene 5328); experiment: BSK_KF3CT_uPA: BioMAP Diversity Plus: KF3CT Assay for urokinase plasminogen activator (uPA) Biomarker Activity (AID 2283075); details: primary human keratinocytes with fibroblasts; actives raise or lower the signal
Method in brief: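 Primary human keratinocyte/foreskin fibroblast co-culture exposed to chemical; uPA measured by ELISA at 24 h. Bidirectional fit versus DMSO, with parallel SRB total-protein staining for cytotoxicity.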

[18] = BSK_LPS_SRB: Viability Assessment in the BioMAP Diversity Plus: LPS Assay (AID 2283079); details: primary human HUVEC with PBMC;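 further: total protein by sulforhodamine B absorbance as a cytotoxicity measure; measured one day after compound addition; fitted in both directions against DMSO so loss or gain of signal counts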
Method in brief: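 HUVEC + PBMC co-culture, LPS-stimulated; compound 24 h. 10% TCA fix, 0.1% SRB stain, A560. Bidirectional fit vs DMSO.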

[19] = read-out: Tumor necrosis factor (Homo sapiens) (UniProt P01375); experiment: BSK_LPS_TNFa: BioMAP Diversity Plus: LPS Assay for Tumour Necrosis Factor alpha (TNFa) Biomarker Activity (AID 2283085); details: primary human HUVEC with PBMC; actives raise or lower the signal
Method in brief: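 Primary human vascular co-culture of HUVEC and PBMC; TNFa ELISA 24 h after treatment, analysed as increase or decrease relative to DMSO control.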

[20] = read-out: Vascular cell adhesion molecule 1 (VCAM1), VCAM1 (gene 7412); experiment: BSK_LPS_VCAM1: BioMAP Diversity Plus: LPS Assay for Vascular cell adhesion molecule 1 (VCAM1) Biomarker Activity (AID 2283086); details: primary human HUVEC with PBMC; actives raise or lower the signal
Method in brief: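 Primary human vascular co-culture (umbilical vein endothelium plus PBMC) stimulated with LPS received chemical; 24 h later VCAM-1 was read by ELISA. Overt cytotoxicity was assessed by sulforhodamine B staining of parallel cultures at the same time point.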

Measured: AC50

Sequence of Tumor necrosis factor (Homo sapiens) (P01375 whole entry, looked up): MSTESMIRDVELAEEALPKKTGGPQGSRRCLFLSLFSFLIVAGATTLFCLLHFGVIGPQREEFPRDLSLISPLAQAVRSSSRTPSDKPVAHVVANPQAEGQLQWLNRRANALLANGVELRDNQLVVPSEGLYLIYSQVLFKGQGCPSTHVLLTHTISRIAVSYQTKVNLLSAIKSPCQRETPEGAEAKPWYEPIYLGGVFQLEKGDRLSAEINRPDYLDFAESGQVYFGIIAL

OC(C(F)(F)F)(C(F)(F)F)C(O)(C(F)(F)F)C(F)(F)F
inactive: [2] | [3] | [6] | [8] | [10] | [17] | [19]
active: [1] 49 µM and 50.5 µM | [4] 27.7 µM and 28.9 µM | [5] 30 µM and 26.9 µM | [7] 14.3 µM and 19.2 µM | [9] 30 µM | [11] 33.1 µM and 33.8 µM | [12] 48.7 µM and 47.2 µM | [13] 46.9 µM and 58.2 µM | [14] 52.7 µM and 54 µM | [15] 50.7 µM and 51.8 µM | [16] 7.89 µM and 7.97 µM | [18] 30.3 µM and 24.3 µM | [20] 21.9 µM and 28.8 µM

COC(=O)/C=C\C(=O)OC
active: [20] 8.6 µM
inactive: all other assays above

COc1cc(CNC(=O)CCCC/C=C/C(C)C)ccc1O
inactive: all assays above

CCCCC(CC)COC(=O)C=Cc1ccc(OC)cc1 (stereo not given)
active: [7] 15.9 µM and 12.6 µM | [9] 12 µM and 10.2 µM | [18] 32.1 µM and 36.7 µM
inactive: all other assays above

COc1ccccc1Oc1c(NS(=O)(=O)c2ccc(C(C)(C)C)cc2)nc(-c2ncccn2)nc1OCCO
active: [1] 4.05 µM and 5.31 µM
inactive: all other assays above

C1CN(CCOCCN2CCOCC2)CCO1
inactive: all assays above
